{"source": "paper PMC4336329", "about": "(PLoS ONE, 2015)", "note": "In all, about 310,000 compounds went through this assay and about 14,000 (4.5%) showed an effect of 50% or more. The effect is printed as a negative number. The sample as a whole holds a higher share of strong results than the screen did.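 Further: peak tail current of the secondary pulse compared with the same well before compound.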"}
{"target": "human ether-à-go-go-related gene (hERG) potassium channel (human, UniProt Q12809)", "sequence (Q12809 whole entry, looked up)": "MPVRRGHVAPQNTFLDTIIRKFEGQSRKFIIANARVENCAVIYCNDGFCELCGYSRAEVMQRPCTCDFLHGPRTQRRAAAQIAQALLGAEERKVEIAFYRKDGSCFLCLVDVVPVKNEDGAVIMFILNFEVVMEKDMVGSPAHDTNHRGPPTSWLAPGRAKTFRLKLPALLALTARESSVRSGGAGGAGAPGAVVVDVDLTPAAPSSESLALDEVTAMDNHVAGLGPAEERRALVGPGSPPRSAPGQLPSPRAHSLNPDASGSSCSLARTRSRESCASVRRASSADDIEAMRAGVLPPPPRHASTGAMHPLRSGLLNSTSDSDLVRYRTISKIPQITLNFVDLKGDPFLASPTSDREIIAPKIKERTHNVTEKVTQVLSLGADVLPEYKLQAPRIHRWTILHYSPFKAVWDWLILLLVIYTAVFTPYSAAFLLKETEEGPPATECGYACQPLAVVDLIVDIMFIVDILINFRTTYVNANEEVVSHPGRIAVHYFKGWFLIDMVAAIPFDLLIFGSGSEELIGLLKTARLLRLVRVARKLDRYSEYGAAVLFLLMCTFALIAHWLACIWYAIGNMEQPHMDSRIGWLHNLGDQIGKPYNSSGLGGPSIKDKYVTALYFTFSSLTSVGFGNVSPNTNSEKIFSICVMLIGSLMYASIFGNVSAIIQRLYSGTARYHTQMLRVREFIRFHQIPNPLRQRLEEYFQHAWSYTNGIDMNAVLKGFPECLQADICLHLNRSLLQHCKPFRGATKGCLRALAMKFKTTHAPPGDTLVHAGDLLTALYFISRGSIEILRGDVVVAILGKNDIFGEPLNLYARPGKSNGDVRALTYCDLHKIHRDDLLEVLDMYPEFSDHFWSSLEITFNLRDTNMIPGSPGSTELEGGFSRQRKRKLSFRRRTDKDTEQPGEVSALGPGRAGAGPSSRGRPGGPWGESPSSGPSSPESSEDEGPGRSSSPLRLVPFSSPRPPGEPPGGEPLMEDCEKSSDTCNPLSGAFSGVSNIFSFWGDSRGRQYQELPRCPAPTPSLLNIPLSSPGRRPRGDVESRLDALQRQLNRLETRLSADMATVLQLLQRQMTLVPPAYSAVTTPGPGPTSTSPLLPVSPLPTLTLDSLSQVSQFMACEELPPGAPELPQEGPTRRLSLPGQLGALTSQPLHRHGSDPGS", "experiment": "primary screen, population patch clamp on CHO cells stably expressing hERG; higher = less effect of the substance", "units": {"hERG current change (%, negative = inhibition) at 10uM": "%"}}
{"compound": "CC(NC(=O)CN1CCN(S(=O)(=O)c2ccc(Br)cc2)CC1)c1ccccc1", "note": "(stereo not shown)", "hERG current change (%, negative = inhibition) at 10uM": -36.9}
{"compound": "CCOC(=O)c1nn(-c2ccc(C)cc2)c(=O)cc1OCC(=O)Nc1cc(C)ccc1OC", "hERG current change (%, negative = inhibition) at 10uM": -2.12}
{"compound": "Cn1c(C(=O)NC2CCCCC2)cc2c(=O)n3ccccc3nc21", "hERG current change (%, negative = inhibition) at 10uM": 4.32}
{"compound": "NC(=O)c1nsc(C(=O)N(Cc2cccnc2)C(C(=O)NCc2ccc(F)cc2)c2ccc(O)cc2)c1N", "note": "(stereo not shown)", "hERG current change (%, negative = inhibition) at 10uM": -1.96}
{"compound": "Cc1cc(CNC(=O)CC2C(=O)NCCN2Cc2ccccc2C(F)(F)F)nn1C", "note": "(stereo not shown)", "hERG current change (%, negative = inhibition) at 10uM": 9.04}
{"compound": "O=C(CSc1nc(=O)n(CCCN2CCOCC2)c2c1CCC2)Nc1ccc([N+](=O)[O-])cc1", "hERG current change (%, negative = inhibition) at 10uM": -60.4}
{"compound": "CC1CCN(c2ccccc2NC(=S)NC(=O)c2cccs2)CC1", "hERG current change (%, negative = inhibition) at 10uM": -50.2}
{"compound": "Cc1ccc(S(=O)(=O)N(C)C)cc1NC(=O)COC(=O)CCC(=O)c1cccs1", "hERG current change (%, negative = inhibition) at 10uM": -21.8}
{"compound": "CN1CCc2nc3ccc(F)cc3c(C(N)=O)c2C1.Cl", "hERG current change (%, negative = inhibition) at 10uM": -4.4}
{"compound": "Cn1c(=O)c2c(nc(CN3CCCCC3)n2CCCc2ccccc2)n(C)c1=O", "hERG current change (%, negative = inhibition) at 10uM": -29.1}
{"compound": "FC(F)(F)c1cccc(-c2noc(CN3CCOCC3)n2)c1", "hERG current change (%, negative = inhibition) at 10uM": 6.74}
{"compound": "Cc1cc(N)n2nc(C)c(-c3ccccc3)c2n1", "hERG current change (%, negative = inhibition) at 10uM": -21.9}
{"compound": "CCC(=O)N1CCc2cc(S(=O)(=O)N3CCN(C(=O)c4ccco4)CC3)ccc21", "hERG current change (%, negative = inhibition) at 10uM": -21.8}
{"compound": "Cc1ccc(OCC(=O)c2ccc(Cl)s2)c([N+](=O)[O-])n1", "hERG current change (%, negative = inhibition) at 10uM": 2.66}
{"compound": "CCOc1cccc(OCCOCCN(C)Cc2ccccc2)c1", "hERG current change (%, negative = inhibition) at 10uM": -49.3}
{"compound": "CCOc1cc2[nH]c(=S)n(CCCOC)c(=O)c2cc1OCC", "hERG current change (%, negative = inhibition) at 10uM": -12.1}
{"compound": "Cc1oc(-c2ccc(Cl)cc2)nc1CS(=O)CC(=O)NCCCN1CCOCC1", "note": "(stereo not shown)", "hERG current change (%, negative = inhibition) at 10uM": -3.95}
{"compound": "CC(=O)c1c(CSc2ccccc2)oc2ccc(O)c(CN(C)C)c12.Cl", "hERG current change (%, negative = inhibition) at 10uM": -70.8}
{"compound": "CC(C)OCC(O)CN1CCN(CCN2C(=O)c3cccc4cccc(c34)C2=O)CC1.Cl", "note": "(stereo not shown)", "hERG current change (%, negative = inhibition) at 10uM": -51.7}
{"compound": "CCCOc1ccc(N2C(=O)CC(N(CCc3ccccc3)C(=O)c3ccccc3)C2=O)cc1", "note": "(stereo not shown)", "hERG current change (%, negative = inhibition) at 10uM": 10.8}
{"compound": "CC(C)c1ccc(CCNC(=O)CCNC(=O)c2ccc(Br)cc2)cc1", "hERG current change (%, negative = inhibition) at 10uM": 5.74}
{"compound": "O=C(OCCOc1cccc(Cl)c1)c1cc(S(=O)(=O)N2CCOCC2)ccc1F", "hERG current change (%, negative = inhibition) at 10uM": -14}
